Assay [1] can be described thus: NCI Yeast Anticancer Drug Screen. Data for the rad50 strain (AID 155).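 Also: 0% = growth of vehicle-only cultures of the same strain.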 The note with it: S. cerevisiae rad50 strain growth inhibition, active compounds read high. The method in brief: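 DNA repair mutant yeast, compound exposure, growth read-out; inhibition is taken relative to vehicle.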
Assay [2] can be described thus: NCI Yeast Anticancer Drug Screen. Data for the mec2-1 strain (AID 157). The note with it: S. cerevisiae mec2-1 strain, active compounds read high. The method in brief:
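Yeast mec2-1 mutant treated with compound. Readout: growth inhibition vs vehicle controls.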

Assay [3] is described as follows: NCI Yeast Anticancer Drug Screen. Data for the sgs1 mgt1 strain (AID 161).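 Also: 0% = growth of cultures given vehicle only.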 The note with it: S. cerevisiae sgs1 mgt1 strain, active compounds read high. A digest of the protocol: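 Test agents were incubated with a DNA-repair-mutant yeast strain. Growth was then read and compared against vehicle-treated controls.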
The nature of assay [4]: NCI Yeast Anticancer Drug Screen. Data for the cln2 rad14 strain (AID 165).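 Also: 0% = growth equal to vehicle treated cultures.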 The note with it: S. cerevisiae cln2 rad14 strain, active compounds read high. A digest of the protocol: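 cln2 rad14 yeast strain; compound exposure; growth inhibition read vs vehicle controls.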
Assay [5] can be described thus: NCI Yeast Anticancer Drug Screen. Data for the bub3 strain (AID 167). The note with it: S. cerevisiae bub3 mutant strain, active compounds read high. The method in brief:
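In this screen, a yeast mutant lacking normal mitotic checkpoint function is challenged with compound. Relative growth versus vehicle gives the inhibition value.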

A short description of assay [6]: NCI Yeast Anticancer Drug Screen. Data for the mlh1 rad18 strain (AID 175). The note with it: S. cerevisiae mlh1 rad18 strain growth inhibition, active compounds read high. The method in brief: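 Yeast w/ defined DNA-repair lesions; compound exposure; growth vs vehicle controls → % inhibition.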
Setting [7] is: at 5.0 µM (retest, dose inferred, filed as 0.5).
Setting [8] is: at 50.0 µM (retest, dose inferred, filed as 5.0).

This is part of a sample that, as a whole, favours compounds with a hit. Of some 79,000 tested, about 15% had one in any assay. A number with no mark means an inactive call. Active and inactive are the calls of the source. Rule as the data show it: active = growth inhibition above about 70%; inactive = the rest.

With `Fc1cccc(NC(=S)SCc2ccco2)c1`, the growth inhibition is 9% in assay [1] (setting [7]); 84% (active) in assay [1] (setting [8]); 97.7% (active) in assay [1] (at 50.0 µM); -1% in assay [2] (setting [7]); 93% (active) in assay [2] (setting [8]); 84.2% (active) in assay [2] (at 50.0 µM). Also, the growth inhibition in assay [3] (setting [7]) was 2%; in assay [3] (setting [8]) it was 80% (active); in assay [3] (at 50.0 µM), 96% (active); in assay [4] (setting [7]) it was -2%; in assay [4] (setting [8]), 45%; in assay [4] (at 50.0 µM), 61.2%. In addition, the growth inhibition in assay [5] (setting [7]) was -11%; in assay [5] (setting [8]) it was 61%; in assay [5] (at 50.0 µM), 82% (active); in assay [6] (setting [7]), -1%; in assay [6] (setting [8]), 89% (active); in assay [6] (at 50.0 µM), 97.2% (active).
With `O=C1C(Cl)=C(Cl)C(=O)C2CC=CCC12` (stereo unspecified), the growth inhibition in assay [1] (setting [7]) was 68%; in assay [1] (setting [8]) it was 97% (active); in assay [1] (at 50.0 µM), 99.3% (active); in assay [2] (setting [7]) it was 92% (active); in assay [2] (setting [8]), 99% (active); in assay [2] (at 50.0 µM), 99.4% (active). Also, the growth inhibition in assay [3] (setting [7]) was 92% (active); in assay [3] (setting [8]) it was 99% (active); in assay [3] (at 50.0 µM), 99.6% (active); in assay [4] (setting [7]), 85% (active); in assay [4] (setting [8]), 99% (active); in assay [4] (at 50.0 µM), 99.1% (active). Further, the growth inhibition is 91% (active) in assay [5] (setting [7]); 99% (active) in assay [5] (setting [8]); 99.5% (active) in assay [5] (at 50.0 µM); 90% (active) in assay [6] (setting [7]); 99% (active) in assay [6] (setting [8]); 99.5% (active) in assay [6] (at 50.0 µM).
For `COc1ccc(OCC(O)CN2CCN(c3cccc(Cl)c3)CC2)cc1` (stereo unspecified), the growth inhibition in assay [1] (setting [7]) is -2%; in assay [1] (setting [8]), -3%; in assay [1] (at 50.0 µM), 72.5% (active); in assay [2] (setting [7]) it was 15%; in assay [2] (setting [8]), 28%; in assay [2] (at 50.0 µM), 37.6%. The growth inhibition was 1% in assay [3] (setting [7]); 23% in assay [3] (setting [8]); 95.5% (active) in assay [3] (at 50.0 µM); -6% in assay [4] (setting [7]); -7% in assay [4] (setting [8]); 33.6% in assay [4] (at 50.0 µM). For the same compound, the growth inhibition in assay [5] (setting [7]) was -4%; in assay [5] (setting [8]) it was 8%; in assay [5] (at 50.0 µM) it was 42.6%; in assay [6] (setting [7]) it was 20%; in assay [6] (setting [8]), 31%; in assay [6] (at 50.0 µM), 69.9%.
With `CC(=O)c1ccc([N+](=O)[O-])o1`, the growth inhibition in assay [1] (setting [7]) is 19%; in assay [1] (setting [8]), 98% (active); in assay [1] (at 50.0 µM), 96.5% (active); in assay [2] (setting [7]), 22%; in assay [2] (setting [8]), 99% (active); in assay [2] (at 50.0 µM), 92.2% (active). Also, the growth inhibition is 11% in assay [3] (setting [7]); 61% in assay [3] (setting [8]); 91.3% (active) in assay [3] (at 50.0 µM); 0% in assay [4] (setting [7]); 97% (active) in assay [4] (setting [8]); 86.9% (active) in assay [4] (at 50.0 µM). In addition, the growth inhibition in assay [5] (setting [7]) is 21%; in assay [5] (setting [8]), 99% (active); in assay [5] (at 50.0 µM), 92.5% (active); in assay [6] (setting [7]), 38%; in assay [6] (setting [8]), 99% (active); in assay [6] (at 50.0 µM), 98.4% (active).
`CC(C)N(C(=O)C12C3C4C1C1C2C3C41I)C(C)C` (stereo unspecified): the growth inhibition is 16% in assay [1] (setting [7]); -6% in assay [1] (setting [8]); 57.5% in assay [1] (at 50.0 µM); -28% in assay [2] (setting [7]); 19% in assay [2] (setting [8]); 67.4% in assay [2] (at 50.0 µM). Also, the growth inhibition is 44% in assay [3] (setting [7]); 27% in assay [3] (setting [8]); 68.5% in assay [3] (at 50.0 µM); 3% in assay [4] (setting [7]); 28% in assay [4] (setting [8]); 42.7% in assay [4] (at 50.0 µM). Also, the growth inhibition is -38% in assay [5] (setting [7]); -11% in assay [5] (setting [8]); 61% in assay [5] (at 50.0 µM); -34% in assay [6] (setting [7]); 20% in assay [6] (setting [8]); 73.5% (active) in assay [6] (at 50.0 µM).
On to `C[N+](C)([O-])CCC=C1c2ccccc2CCc2ccccc21`, for which the growth inhibition in assay [1] (setting [7]) was 10%; in assay [1] (setting [8]), 46%; in assay [1] (at 50.0 µM), 62.5%; in assay [2] (setting [7]), 12%; in assay [2] (setting [8]), 9%; in assay [2] (at 50.0 µM) it was 28.4%. Further, the growth inhibition is -2% in assay [3] (setting [7]); 33% in assay [3] (setting [8]); 7.75% in assay [3] (at 50.0 µM); -20% in assay [4] (setting [7]); 21% in assay [4] (setting [8]); 12.5% in assay [4] (at 50.0 µM). Moreover, the growth inhibition in assay [5] (setting [7]) is 3%; in assay [5] (setting [8]), 33%; in assay [5] (at 50.0 µM), 73.5% (active); in assay [6] (setting [7]), 4%; in assay [6] (setting [8]) it was 33%; in assay [6] (at 50.0 µM) it was 33.5%.
Consider `Brc1ccc(N=NN2CCCC2)cc1`, for which the growth inhibition in assay [1] (setting [7]) was 14%; in assay [1] (setting [8]) it was 12%; in assay [1] (at 50.0 µM) it was 74% (active); in assay [2] (setting [7]) it was 0%; in assay [2] (setting [8]), 8%; in assay [2] (at 50.0 µM), 59.6%. In addition, the growth inhibition in assay [3] (setting [7]) was 33%; in assay [3] (setting [8]), 33%; in assay [3] (at 50.0 µM) it was 86.4% (active); in assay [4] (setting [7]), 36%; in assay [4] (setting [8]), 36%; in assay [4] (at 50.0 µM) it was 68%. In addition, the growth inhibition is 30% in assay [5] (setting [7]); 37% in assay [5] (setting [8]); 85.6% (active) in assay [5] (at 50.0 µM); 7% in assay [6] (setting [7]); 5% in assay [6] (setting [8]); 86.1% (active) in assay [6] (at 50.0 µM).
